Compound activity as filed in PubChem BioAssay.
L3MBTL1 block – blocks human L3MBTL1. Q9Y468. AlphaScreen L3MBTL1–H3K9me1 peptide binding. Potency, µM (titrated, usually from 57.1 µM), actives largely listed as inhibitors. hit rate 0.66% among 230,000. AID 485360; also: nearly all actives have a fitted effect of over 60% in size
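AlphaScreen assay: L3MBTL1 (50 nM final) was preincubated 30 min at room temperature with biotinylated H3(1-15)K9me1 peptide (75 nM final), then 30 min with library compounds; streptavidin donor and nickel chelate acceptor beads (10 ug/mL final) added, 30 min dark.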
Sfp inh – blocks B. subtilis Sfp PPTase activity; Q9F4F7; Biochemical Sfp PPTase activity, qHTS; Potency, µM, most hits filed as inhibitors; hit rate 3.5% among 310,000; AID 1490;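 also: the enzyme is Sfp with the accession as filed and its product quenches rhodamine fluorescence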
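Compounds were incubated with enzyme (final 15 nM) for 15 min at room temperature before substrate addition started the reaction. Fluorescence at 525 nm excitation, 598 nm emission was recorded immediately and after 30 minutes.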
JMJD2A Tudor – JMJD2A Tudor domain (human) inhibition; AID 504339; hit rate 4.4% among 390,000; AlphaScreen JMJD2A-Tudor / H3K4me3 peptide binding; Potency, µM (highest dose often 114 µM), hits mostly inhibitors; O75164; also: nearly all actives have a fitted effect of over 50% in size
BAZ2B inh – blocks human BAZ2B. Q9UIF8. hit rate 4.4% among 360,000. AlphaScreen BAZ2B-H3K14Ac peptide displacement. AID 504333. Potency, µM (highest dose often 114 µM), most hits filed as inhibitors; also: nearly all actives have a fitted effect of over 60% in size
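AlphaScreen displacement of biotin-H3(5-23)K14Ac peptide (50 nM final) from BAZ2B (50 nM final) in PBS pH 7.4, 0.01% Tween-20; complex preformed 30 min RT, then compounds (top 110 uM) 30 min RT, beads 20 min dark.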
G9a inh – blocks human histone lysine methyltransferase G9a; Q96KQ7; G9a H3K9 monomethylation, AlphaScreen, 2 h; Potency, µM (doses to about 102 µM), most hits filed as inhibitors; hit rate 8.8% among 350,000; also: nearly all actives have a fitted effect of over 75% in size
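Readings reflect AlphaScreen signal from monomethyl-H3K9 antibody detection. HMT at 20 nM; substrate b-H3K9 500 nM; cofactor SAM 20 uM; 2 h RT reaction; compounds tested as titrations in qHTS with 15 min preincubation.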
HP1b chromo inh – inhibitors of HP1-beta chromodomain binding to methylated histone tails | hit rate 0.56% among 390,000 | AlphaScreen HP1-beta / biotin-H3K9me3 peptide binding | Potency, µM (series often up to 114 µM), hits mostly inhibitors | P83916; also: nearly all actives have a fitted effect of over 70% in size
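Compound inhibition of the preformed complex between 50 nM HP1-beta and 50 nM biotinylated H3K9me3 peptide was read by AlphaScreen. Buffer was PBS pH 7.4 with 0.01% Tween-20. Incubations ran 30 min at room temperature, with 10 ug/mL donor/acceptor beads.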
Of the large screens only hits and unclear results are named; the others gave an inactive call. This is a sample that favours compounds with a hit; in the whole collection about 12% have one here. Calls follow the shape of the dose curve; as a rule, active = well fitted curve in the direction sought with a large enough effect; inconclusive = small, poorly fitted or top-dose-only effect, or another doubt; inactive = no such curve, though single readings can be large; an effect the other way counts as inactive or inconclusive.

COCCN1C(=O)C(=O)/C(=C(/O)c2cccc(OC)c2)C1c1ccc(C)o1 (stereo not drawn)	Sfp inh inconclusive, JMJD2A Tudor inconclusive
O=C(c1ccco1)N1CCN(C(=O)c2cc3c(s2)-c2ccccc2OC3)CC1	Sfp inh 50µM, BAZ2B inh inconclusive, G9a inh 45µM
Cc1oc(-c2cccc3ccccc23)nc1CN1CCN(c2ncnc3ccccc23)CC1	JMJD2A Tudor inconclusive, BAZ2B inh inconclusive, G9a inh 44.7µM, HP1b chromo inh inconclusive
CCOC(=O)C1=C(CC)OC(N)=C(C#N)C1c1cc(OC)ccc1OC (stereo not drawn)	none (no result: L3MBTL1 block)
Cc1ccc(C2(C)NC(=O)N(CC(=O)NCCC3=CCCCC3)C2=O)cc1 (stereo not drawn)	G9a inh inconclusive (no result: L3MBTL1 block)
Cn1c(C(=O)Nc2ccc(OC(F)(F)F)cc2)cc2c(=O)n3ccccc3nc21	none (no result: L3MBTL1 block, Sfp inh)
O=C(NC(=S)Nc1cccc2ncccc12)c1ccco1	G9a inh 45µM
COc1ccc(C(=O)N2CCC3(CC2)CCN(c2cccc(-c4ccccc4)c2)CC3)cc1	none (no result: L3MBTL1 block, JMJD2A Tudor, BAZ2B inh, HP1b chromo inh)
C=CCOc1c(Br)cc(CNc2ccc(NC(=O)C(C)C)c(OC)c2)cc1OC	JMJD2A Tudor 35µM, BAZ2B inh inconclusive
CC1(C)CC(=O)c2sc(NC(=O)CCS(=O)(=O)c3ccccc3)nc2C1	none
N#Cc1ccc(C(=O)NC(=S)N2CCOCC2)cc1	none (no result: Sfp inh, BAZ2B inh, G9a inh)
N#CCCN(C(=O)COC(=O)c1cc(=O)c2ccccc2o1)c1ccccc1	none (no result: Sfp inh)
COc1cc(O)oc1C=Nc1ccc(Cl)cc1	none
O=C(Nc1c(C(=O)Nc2ccc(F)cc2)oc2ccccc12)c1ccccc1F	none (no result: L3MBTL1 block, Sfp inh)
O=c1[nH]c(-c2ccccc2)c(-c2ccccc2)o1	G9a inh 45µM (no result: L3MBTL1 block)
COc1ccc(CNCc2ccc3ccccc3c2)c(OC)c1	JMJD2A Tudor 35µM, BAZ2B inh inconclusive, G9a inh 11µM, HP1b chromo inh inconclusive
COc1ccc(-c2nc(C#N)c(N3CCN(C(=O)c4ccco4)CC3)o2)cc1OC	none (no result: L3MBTL1 block)
CCOP(=O)(O)c1ccccc1OCCOCCOc1ccccc1P(=O)(O)OCC	JMJD2A Tudor inconclusive, BAZ2B inh inconclusive, G9a inh 56µM (no result: L3MBTL1 block)
COc1ccc(NC(=O)c2ncn(-c3ccccc3)n2)cc1Cl	none (no result: L3MBTL1 block, Sfp inh)
COc1ccc(C2c3c(nc(C)[nH]c3=O)Oc3ccc4ccccc4c32)cc1OC (stereo not drawn)	none (no result: L3MBTL1 block, Sfp inh, BAZ2B inh, G9a inh, HP1b chromo inh)
COc1ccc(CCNCC(=O)Nc2ccc(C)c(S(=O)(=O)N(C)C)c2)cc1OC	Sfp inh inconclusive, JMJD2A Tudor inconclusive, BAZ2B inh 22µM, G9a inh 22µM
CC(C)Cn1c(=O)c2ccccc2n2c(-c3ccc(Br)cc3)nnc12	JMJD2A Tudor inconclusive (no result: L3MBTL1 block, Sfp inh)
Cn1cccc1-c1nc2ccccc2[nH]1	BAZ2B inh inconclusive, G9a inh 44.7µM, HP1b chromo inh inconclusive
Cc1cccc(C(=O)NC(=S)NNC(=O)COc2ccc(Cl)cc2)c1	Sfp inh inconclusive, JMJD2A Tudor inconclusive, G9a inh 3.2µM, HP1b chromo inh inconclusive
CC(C)c1ccc(S(=O)(=O)c2ccc(NN)cc2)cc1	G9a inh 10µM
CC(=O)Nc1ccc(S(=O)(=O)NNC(=O)C(=O)NNc2ccccn2)cc1	JMJD2A Tudor inconclusive, BAZ2B inh inconclusive
Cn1cc(C2=C(c3cn(CCCSC(=N)N)c4ccccc34)C(=O)NC2=O)c2ccccc21	Sfp inh 50.1µM, G9a inh 7.94µM (no result: L3MBTL1 block, JMJD2A Tudor, BAZ2B inh, HP1b chromo inh)
CCOC(=O)C1=C(C)N(c2ccc(OC)cc2)C(=O)/C1=C\c1ccc(O)c(OCC)c1	Sfp inh 20µM, JMJD2A Tudor 14µM, BAZ2B inh 50µM, G9a inh inconclusive, HP1b chromo inh inconclusive
CC1CCN(S(=O)(=O)c2cccc3cccnc23)CC1	none (no result: L3MBTL1 block)
CCCCNC(=O)c1cc2c(C)cc(C)cc2[nH]1	G9a inh 50µM (no result: L3MBTL1 block)
CCCCNC(=O)c1cccc(C(=O)NCCCC)c1	none
O=C(NCCc1ccccc1)c1cc(-c2ccc(Cl)cc2)on1	none (no result: L3MBTL1 block, Sfp inh)
